Records with an inconclusive call do not appear. The source made the active and inactive calls. Calls come from the whole dose curve; as a rule, active = well fitted curve in the direction sought with a large enough effect in the repeat runs; inconclusive = weak or mixed curves; inactive = no such curve, though single readings can be large; an effect the other way counts as inactive or inconclusive.
Key:
[1] = Human pregnane X receptor (PXR) small molecule agonists, qHTS cell viability counter screen (AID 1346977); note: nearly all actives have a fitted effect of over 50% in size
How it was run: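 PXR-Luc HepG2 cells (2,000/well, 5% charcoal-stripped FBS) preincubated 5 hr, then exposed to compounds 24 hr at 37 C. Viability read in the same wells by CellTiter-Fluor fluorescence, reagent added at 23 hr, 1 hr incubation.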

[2] = Caspase-3/7 induction in HepG2 cells by small molecules, qHTS assay (AID 1346978); note: nearly all actives have a fitted effect of over 15% in size
How it was run: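 Wild-type HepG2 cells (2,000/well) were settled 5 h at 37 C, 5% CO2, then exposed to compounds in DMSO for 17 h. Caspase-3/7 activity was read by luminescence 30 min after adding Caspase-Glo 3/7 reagent at room temperature.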

[3] = Caspase-3/7 induction in CHO-K1 cells by small molecules, qHTS cell viability counter screen (AID 1346979); note: nearly all actives have a fitted effect of over 35% in size
How it was run: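 Wild-type CHO-K1 cells (1,500/well) treated with compound after 5 h plating; after 16 h at 37C, viability read as CellTiter-Fluor fluorescence following 1 h reagent incubation, in the same wells as the caspase read.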

[4] = Caspase-3/7 induction in CHO-K1 cells by small molecules, qHTS assay (AID 1346980); note: nearly all actives have a fitted effect of over 15% in size
How it was run: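 Wild-type cells were seeded at 1,500 per well and settled 5 hr at 37 C, 5% CO2, then exposed to DMSO-dissolved compounds for 17 hr. Caspase-Glo 3/7 reagent was added, and luminescence was read after 30min at room temperature.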

[5] = Caspase-3/7 induction in HepG2 cells by small molecules, qHTS cell viability counter screen (AID 1346981); note: series mostly up to about 92 µM; nearly all actives have a fitted effect of over 30% in size
How it was run: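 CellTiter-Fluor fluorescence measured viability in the same wells used for Caspase-Glo 3/7. HepG2 (wild type) at 2,000 cells/well were pre-incubated 5 hr, dosed, and given reagent at 16 hr, with 1 hr further at 37C.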

[6] = target: Nuclear receptor subfamily 1 group I member 2 (Homo sapiens) (UniProt O75469); assay: Human pregnane X receptor (PXR) small molecule agonists, qHTS assay (AID 1346982); note: nearly all actives have a fitted effect of over 35% in size; note: potency is the fitted concentration of half-maximal effect
Chain of Nuclear receptor subfamily 1 group I member 2 (Homo sapiens) (O75469 whole entry, looked up): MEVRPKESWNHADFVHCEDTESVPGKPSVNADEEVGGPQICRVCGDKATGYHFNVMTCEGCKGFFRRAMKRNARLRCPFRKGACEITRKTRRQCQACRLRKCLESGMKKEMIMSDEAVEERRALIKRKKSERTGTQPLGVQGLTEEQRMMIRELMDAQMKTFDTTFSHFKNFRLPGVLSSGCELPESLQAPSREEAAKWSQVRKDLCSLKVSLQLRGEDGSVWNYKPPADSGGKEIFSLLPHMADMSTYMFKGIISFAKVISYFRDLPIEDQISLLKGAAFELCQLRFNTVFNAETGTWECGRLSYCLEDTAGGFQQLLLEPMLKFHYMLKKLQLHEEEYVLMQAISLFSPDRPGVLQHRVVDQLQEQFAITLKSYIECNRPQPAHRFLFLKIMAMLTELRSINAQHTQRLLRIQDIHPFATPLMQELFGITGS
How it was run: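 Agonist mode: luminescence from ONE-Glo after 24 h compound exposure at 37C in HepG2 cells carrying hPXR-responsive CYP3A4 luciferase, plated in charcoal-stripped serum medium 5 h beforehand.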

[7] = target: Cytochrome P450 2D6 (Homo sapiens) (UniProt P10635); assay: Cytochrome P450 Family 2 Subfamily D Member 6 (CYP2D6) small molecule antagonists: luciferase reporter qHTS assay (AID 1671196); note: nearly all actives have a fitted effect of over 50% in size; note: potency is the fitted concentration of half-maximal effect; for activity change, negative = inhibition: series mostly up to about 120 µM
Chain of Cytochrome P450 2D6 (Homo sapiens) (P10635 whole entry, looked up): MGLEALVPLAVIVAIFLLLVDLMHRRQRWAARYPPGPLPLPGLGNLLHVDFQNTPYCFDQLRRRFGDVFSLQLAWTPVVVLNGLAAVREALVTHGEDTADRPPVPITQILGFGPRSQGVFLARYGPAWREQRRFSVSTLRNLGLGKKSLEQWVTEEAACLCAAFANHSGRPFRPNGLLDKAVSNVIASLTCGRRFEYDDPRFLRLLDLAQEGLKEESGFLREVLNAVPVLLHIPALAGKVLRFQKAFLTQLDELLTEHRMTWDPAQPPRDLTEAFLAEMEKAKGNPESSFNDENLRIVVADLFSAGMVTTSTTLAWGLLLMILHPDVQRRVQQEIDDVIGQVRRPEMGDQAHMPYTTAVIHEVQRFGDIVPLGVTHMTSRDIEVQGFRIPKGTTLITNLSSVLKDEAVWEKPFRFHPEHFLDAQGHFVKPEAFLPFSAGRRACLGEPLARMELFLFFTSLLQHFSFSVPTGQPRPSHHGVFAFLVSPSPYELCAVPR
How it was run: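 CYP2D6 activity was followed as luminescence from its luciferin product after a 1 h NADPH-driven reaction at room temperature. Enzyme-substrate mix and compound were pre-incubated for 10 min, and the signal was read 20 min after adding detection reagent.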

[8] = target: Cytochrome P450 1A2 (Homo sapiens) (UniProt P05177); assay: Cytochrome P450 Family 1 Subfamily A Member 2 (CYP1A2) small molecule antagonists: luciferase reporter qHTS assay (AID 1671199); note: nearly all actives have a fitted effect of over 50% in size; note: potency is the fitted concentration of half-maximal effect; for activity change, negative = inhibition: series mostly up to about 120 µM
Chain of Cytochrome P450 1A2 (Homo sapiens) (P05177 whole entry, looked up): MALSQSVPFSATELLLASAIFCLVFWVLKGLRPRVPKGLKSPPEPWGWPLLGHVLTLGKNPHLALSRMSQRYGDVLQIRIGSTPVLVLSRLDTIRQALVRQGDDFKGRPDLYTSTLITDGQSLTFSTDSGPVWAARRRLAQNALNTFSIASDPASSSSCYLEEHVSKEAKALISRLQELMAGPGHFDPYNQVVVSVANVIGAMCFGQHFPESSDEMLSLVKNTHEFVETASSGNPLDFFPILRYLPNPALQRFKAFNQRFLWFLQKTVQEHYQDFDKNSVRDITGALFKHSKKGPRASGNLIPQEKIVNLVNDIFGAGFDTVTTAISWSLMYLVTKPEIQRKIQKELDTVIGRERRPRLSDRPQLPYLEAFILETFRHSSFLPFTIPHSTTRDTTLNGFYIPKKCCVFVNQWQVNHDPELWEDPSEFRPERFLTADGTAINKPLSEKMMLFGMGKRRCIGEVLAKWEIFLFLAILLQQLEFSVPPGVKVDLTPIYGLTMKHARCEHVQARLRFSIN
How it was run: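 Luminescence from luciferin formed by CYP1A2 from a proluciferin substrate, read 20 min after detection reagent. Compound was pre-incubated 10 min with enzyme-substrate, and reaction started with NADPH regeneration solution for 1 h at room temperature; furafylline control.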

[9] = target: Voltage-gated inwardly rectifying potassium channel KCNH2 (Homo sapiens) (UniProt Q12809); assay: Human Ether-a-go-go-Related Gene (hERG) channel small molecule antagonists: fluorescence cell-based qHTS assay (AID 1671200);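 note: hERG-expressing U2OS cells given a thallium stimulus after FluxOR II dye loading; series mostly up to about 77 µM; nearly all actives have a fitted effect of over 50% in size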
Chain of Voltage-gated inwardly rectifying potassium channel KCNH2 (Homo sapiens) (Q12809 whole entry, looked up): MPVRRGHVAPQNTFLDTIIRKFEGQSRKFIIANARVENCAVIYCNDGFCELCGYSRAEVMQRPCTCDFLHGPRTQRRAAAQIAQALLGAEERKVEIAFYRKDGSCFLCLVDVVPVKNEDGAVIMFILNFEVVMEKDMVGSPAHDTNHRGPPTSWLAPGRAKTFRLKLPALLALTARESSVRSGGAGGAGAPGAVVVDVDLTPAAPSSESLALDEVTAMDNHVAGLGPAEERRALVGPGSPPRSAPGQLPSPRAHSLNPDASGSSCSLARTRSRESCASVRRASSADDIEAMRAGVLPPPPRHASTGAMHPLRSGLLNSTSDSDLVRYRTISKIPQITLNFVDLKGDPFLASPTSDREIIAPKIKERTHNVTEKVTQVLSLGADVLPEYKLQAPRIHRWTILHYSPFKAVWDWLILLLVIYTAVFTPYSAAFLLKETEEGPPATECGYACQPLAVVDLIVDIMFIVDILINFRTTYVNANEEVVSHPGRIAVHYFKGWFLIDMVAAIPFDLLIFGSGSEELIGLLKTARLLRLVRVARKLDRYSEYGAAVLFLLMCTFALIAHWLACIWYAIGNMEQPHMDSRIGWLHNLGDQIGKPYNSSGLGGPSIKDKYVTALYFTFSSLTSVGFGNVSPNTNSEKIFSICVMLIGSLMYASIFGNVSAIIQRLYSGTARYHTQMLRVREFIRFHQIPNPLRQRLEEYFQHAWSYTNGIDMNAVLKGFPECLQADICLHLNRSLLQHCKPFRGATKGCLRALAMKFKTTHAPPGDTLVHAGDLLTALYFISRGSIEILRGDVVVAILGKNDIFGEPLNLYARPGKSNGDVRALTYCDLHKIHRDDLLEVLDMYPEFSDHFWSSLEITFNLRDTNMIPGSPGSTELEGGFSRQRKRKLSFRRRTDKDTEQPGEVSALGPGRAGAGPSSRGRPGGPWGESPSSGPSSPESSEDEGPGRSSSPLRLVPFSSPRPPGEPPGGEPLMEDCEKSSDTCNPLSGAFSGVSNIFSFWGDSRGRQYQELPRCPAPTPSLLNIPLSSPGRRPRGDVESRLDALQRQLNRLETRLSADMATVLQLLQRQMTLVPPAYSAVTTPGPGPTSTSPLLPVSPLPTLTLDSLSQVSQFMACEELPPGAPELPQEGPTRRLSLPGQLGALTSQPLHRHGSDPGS
How it was run: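 hERG-U2OS cells plated overnight at 37 C, loaded with FluxOR II dye 1 h at RT in dark; after 10 min, thallium stimulus added. Fluorescence (480/540 nm) read kinetically for 2 min at 1 s intervals.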

[10] = target: Cytochrome P450 3A4 (Homo sapiens) (UniProt P08684); assay: Cytochrome P450 Family 3 Subfamily A Member 4 (CYP3A4) small molecule antagonists: luciferase reporter qHTS assay (AID 1671201); note: nearly all actives have a fitted effect of over 50% in size; note: potency is the fitted concentration of half-maximal effect; for activity change, negative = inhibition: series mostly up to about 120 µM
Chain of Cytochrome P450 3A4 (Homo sapiens) (P08684 whole entry, looked up): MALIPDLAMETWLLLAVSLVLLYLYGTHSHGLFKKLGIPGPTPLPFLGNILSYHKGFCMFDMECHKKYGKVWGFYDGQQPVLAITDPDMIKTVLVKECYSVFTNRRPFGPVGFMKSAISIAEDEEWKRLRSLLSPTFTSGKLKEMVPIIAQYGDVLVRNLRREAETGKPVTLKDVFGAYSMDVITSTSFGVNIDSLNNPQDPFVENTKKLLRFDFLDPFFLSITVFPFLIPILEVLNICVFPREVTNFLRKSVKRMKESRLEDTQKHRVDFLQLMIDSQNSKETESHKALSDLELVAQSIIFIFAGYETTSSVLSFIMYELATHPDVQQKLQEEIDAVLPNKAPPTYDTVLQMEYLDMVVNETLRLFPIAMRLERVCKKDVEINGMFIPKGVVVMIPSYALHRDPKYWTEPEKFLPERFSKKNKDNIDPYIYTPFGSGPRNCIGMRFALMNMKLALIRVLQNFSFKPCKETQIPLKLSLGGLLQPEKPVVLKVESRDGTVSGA
How it was run: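 P450-Glo CYP3A4 luminescent assay: compounds preincubated 10 min at room temperature with enzyme and proluciferin substrate, NADPH regeneration added, 1 h room-temperature reaction, stopped with luciferin detection reagent; luminescence read after 20 min. Ketoconazole positive control.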

[11] = target: Nuclear receptor subfamily 1 group I member 2 (Rattus norvegicus) (UniProt Q9R1A7); assay: Rat pregnane X receptor (rPXR) activation by small molecules, qHTS assay (AID 1346983); conditions: rPXR luciferase reporter cells, One-Glo luminescence, 24 h; active compounds read high; note: nearly all actives have a fitted effect of over 20% in size
Chain of Nuclear receptor subfamily 1 group I member 2 (Rattus norvegicus) (Q9R1A7 whole entry, looked up): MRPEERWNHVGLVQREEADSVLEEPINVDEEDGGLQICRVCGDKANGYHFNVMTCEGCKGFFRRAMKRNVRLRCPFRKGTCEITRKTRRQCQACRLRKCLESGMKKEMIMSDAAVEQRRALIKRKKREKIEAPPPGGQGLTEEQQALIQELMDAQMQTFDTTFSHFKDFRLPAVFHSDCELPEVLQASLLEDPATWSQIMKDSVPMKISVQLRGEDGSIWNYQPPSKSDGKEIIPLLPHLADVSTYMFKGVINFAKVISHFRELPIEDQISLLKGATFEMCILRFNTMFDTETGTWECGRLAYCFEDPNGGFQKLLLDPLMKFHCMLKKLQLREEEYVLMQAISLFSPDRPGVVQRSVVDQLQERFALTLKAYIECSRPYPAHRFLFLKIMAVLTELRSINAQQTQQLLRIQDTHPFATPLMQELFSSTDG
How it was run: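 Cell-based rPXR luciferase reporter assay, 2,000 cells per well, rested 5hr at 37 C before compound addition in DMSO, then 24 hr at 37 C. One-Glo reagent was added and luminescence read after 30 min at room temperature.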

[12] = target: Nuclear receptor subfamily 1 group I member 2 (Homo sapiens) (UniProt O75469); assay: CYP3A4 induction through human pregnane X receptor (PXR) by small molecules, qHTS assay (AID 1346984); note: nearly all actives have a fitted effect of over 40% in size; note: potency is the fitted concentration of half-maximal effect
How it was run: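 Read-out is luminescence after One-Glo addition, following a 3 hr, 37C incubation with Luciferin-IPA CYP3A4 substrate (3uM final). Before that, compounds were on DPX-2 cells (HepG2 co-transfected with PXR element plus CYP3A4-promoter luciferase) for 24 hr at 37C.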

[13] = target: Nuclear receptor subfamily 1 group I member 2 (Homo sapiens) (UniProt O75469); assay: Human pregnane X receptor (PXR) activation by small molecules, qHTS assay (AID 1346985); note: nearly all actives have a fitted effect of over 40% in size
How it was run: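 DPX-2 cells (HepG2 co-transfected with a PXR response element and a CYP3A4-promoter luciferase construct) were seeded at 2,000 per well, rested 5 hr at 37C, then exposed to DMSO-dissolved compounds for 24 hr. Activation was read as luciferase luminescence.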

[14] = target: Cytochrome P450 2C19 (Homo sapiens) (UniProt P33261); assay: Cytochrome P450 Family 2 Subfamily C Member 19 (CYP2C19) small molecule antagonists: luciferase reporter qHTS assay (AID 1671197); note: nearly all actives have a fitted effect of over 65% in size; note: potency is the fitted concentration of half-maximal effect; for activity change, negative = inhibition: series mostly up to about 120 µM
Chain of Cytochrome P450 2C19 (Homo sapiens) (P33261 whole entry, looked up): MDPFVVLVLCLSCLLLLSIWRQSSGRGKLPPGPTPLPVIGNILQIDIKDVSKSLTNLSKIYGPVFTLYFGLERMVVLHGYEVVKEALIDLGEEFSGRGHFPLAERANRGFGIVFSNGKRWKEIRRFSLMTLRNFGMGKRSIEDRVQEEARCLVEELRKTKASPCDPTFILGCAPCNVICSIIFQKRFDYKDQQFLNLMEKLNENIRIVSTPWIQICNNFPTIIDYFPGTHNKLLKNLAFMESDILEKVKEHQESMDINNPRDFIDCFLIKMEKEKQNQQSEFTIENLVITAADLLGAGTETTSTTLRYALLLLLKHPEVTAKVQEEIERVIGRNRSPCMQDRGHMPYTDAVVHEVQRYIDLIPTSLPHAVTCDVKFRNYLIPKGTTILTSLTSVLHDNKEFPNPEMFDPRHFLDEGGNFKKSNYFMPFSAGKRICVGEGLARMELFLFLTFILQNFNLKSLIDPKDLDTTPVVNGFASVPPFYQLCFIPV
How it was run: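 CYP2C19 P450-Glo, 1536-well qHTS. Cpd + enzyme/proluciferin substrate 10 min RT; + NADPH regen, 37C 1 h; stop with luciferin detection reagent, 20 min RT, luminescence (RLU). Pos ctrl ketoconazole.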

[15] = target: Cytochrome P450 2C9 (Homo sapiens) (UniProt P11712); assay: Cytochrome P450 Family 2 Subfamily C Member 9 (CYP2C9) small molecule antagonists: luciferase reporter qHTS assay (AID 1671198); note: nearly all actives have a fitted effect of over 50% in size; note: potency is the fitted concentration of half-maximal effect; for activity change, negative = inhibition: series mostly up to about 120 µM
Chain of Cytochrome P450 2C9 (Homo sapiens) (P11712 whole entry, looked up): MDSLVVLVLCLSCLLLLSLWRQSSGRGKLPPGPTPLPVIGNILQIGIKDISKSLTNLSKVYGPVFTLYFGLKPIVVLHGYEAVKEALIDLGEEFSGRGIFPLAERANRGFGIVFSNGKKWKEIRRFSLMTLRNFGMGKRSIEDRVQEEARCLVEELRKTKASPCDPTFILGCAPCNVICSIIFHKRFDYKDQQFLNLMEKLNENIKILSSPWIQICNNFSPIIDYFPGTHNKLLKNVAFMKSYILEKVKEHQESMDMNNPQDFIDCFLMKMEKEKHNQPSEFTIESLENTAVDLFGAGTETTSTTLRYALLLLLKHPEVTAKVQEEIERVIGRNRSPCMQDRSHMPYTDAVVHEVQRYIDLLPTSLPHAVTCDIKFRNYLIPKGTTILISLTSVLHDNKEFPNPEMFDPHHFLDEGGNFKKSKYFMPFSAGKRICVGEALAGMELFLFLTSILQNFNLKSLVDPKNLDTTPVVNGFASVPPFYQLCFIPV
How it was run: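 CYP2C9 activity was measured with a P450-Glo proluciferin substrate. Enzyme–substrate mix was held with compound for 10 min at room temperature, then NADPH regeneration solution was added for 1 h at 37C. Luciferin product was read as luminescence.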
% is set by controls: 0 for no effect and ±100 for the full control effect.

CCCCCCCCC(=O)Cl
active: Potency [8] 64 µM
inactive: Potency [1] | Potency [2] | Potency [3] | outcome [4] | Potency [5] | Potency [6] | Potency [7] | Potency [9] | Potency [10]

COc1cc(NS(=O)(=O)c2ccc(N)cc2)nc(OC)n1
inactive: Potency [1] | Potency [2] | Potency [3] | outcome [4] | Potency [5] | Potency [6] | max activation [11] -2.35% | Potency [12] | Potency [13] | Potency [7] | Potency [14] | Potency [8] | Potency [9] | Potency [10]

CNC(=O)[C@H]1O[C@@H](n2cnc3c(NCc4cc(Cl)ccc4OCc4cc(C)no4)ncnc32)[C@H](O)[C@@H]1N
inactive: Potency [1] | Potency [2] | Potency [3] | outcome [4] | Potency [5] | Potency [6] | Potency [7] | Potency [14] | Potency [15] | Potency [8] | Potency [9]

CC(C)(C)c1cc(CCC(=O)NN)cc(C(C)(C)C)c1O
inactive: Potency [1] | Potency [2] | Potency [3] | outcome [4] | Potency [5] | Potency [9]
active: Potency [6] 34.4 µM | Potency [7] 35.6 µM | Potency [14] 6.33 µM | Potency [15] 5.03 µM | Potency [8] 8.94 µM | Potency [10] 0.159 µM

Cc1c(I)c(=O)n(-c2ccccc2)n1C
inactive: Potency [1] | Potency [2] | Potency [3] | outcome [4] | Potency [5] | Potency [6] | max activation [11] -0.919% | Potency [13] | Potency [14] | Potency [9] | Potency [10]

C[C@H](CCC(=O)O)[C@H]1CC[C@H]2[C@@H]3C(=O)C[C@@H]4CC(=O)CC[C@]4(C)[C@H]3CC(=O)[C@]12C
inactive: Potency [1] | Potency [2] | Potency [3] | outcome [4] | Potency [5] | Potency [6] | max activation [11] -0.558% | Potency [12] | Potency [13] | Potency [7] | Potency [14] | Potency [15] | Potency [9] | Potency [10]

COc1cc2c(cc1OC)C(=O)CC2
active: Potency [8] 27.5 µM
inactive: Potency [1] | Potency [2] | Potency [3] | outcome [4] | Potency [5] | Potency [6] | Potency [7] | Potency [14] | Potency [15] | Potency [9] | Potency [10]

COC(=O)C1CC(=O)C(C(=O)OC)CC1=O (centres undefined)
inactive: activity change, negative = cytotoxicity [1] 1.52% [at 8.39 µM] | caspase activation [2] 0.89% [at 8.39 µM] | activity change, negative = cytotoxicity [3] 8.06% [at 8.39 µM] | caspase-3/7 activation [4] 0.641% [at 8.39 µM] | activity change, negative = cytotoxicity [5] 9.03% [at 8.39 µM] | activation [6] 2.25% [at 8.39 µM] | activity change, negative = inhibition [7] -3.24% [at 10.5 µM] | activity change, negative = inhibition [15] -7.95% [at 10.5 µM] | activity change, negative = inhibition [9] 0.39% [at 6.97 µM] | activity change, negative = inhibition [10] 9.87% [at 10.5 µM]

O=C(O)c1cc(Br)c(O)c(Br)c1
active: Potency [14] 7.96 µM | Potency [15] 71 µM | Potency [8] 39.9 µM
inactive: Potency [1] | Potency [2] | Potency [3] | outcome [4] | Potency [5] | Potency [6] | Potency [9] | Potency [10]

COC(=O)[C@@H]1[C@H]2C[C@H]3c4[nH]c5ccccc5c4CCN3C[C@@H]2CC[C@@H]1O
inactive: Potency [1] | Potency [2] | Potency [3] | outcome [4] | Potency [5]

CC(C)(C)NC(N)=O
inactive: Potency [1] | Potency [2] | Potency [3] | outcome [4] | Potency [5] | Potency [6] | Potency [7] | Potency [15] | Potency [9] | Potency [10]
active: Potency [14] 71 µM | Potency [8] 17.8 µM

COc1ccc(-c2cc(=O)c3c(O)cc(O[C@@H]4O[C@H](CO[C@@H]5O[C@@H](C)[C@H](O)[C@@H](O)[C@H]5O)[C@@H](O)[C@H](O)[C@H]4O)cc3o2)cc1O
inactive: Potency [1] | Potency [2] | Potency [3] | outcome [4] | Potency [5] | Potency [6] | max activation [11] -2.2% | Potency [13] | Potency [7] | Potency [14] | Potency [8] | Potency [9] | Potency [10]
active: Potency [12] 12.6 µM

CN(C)c1ccc(C=O)cc1
active: Potency [14] 79.6 µM | Potency [15] 35.6 µM | Potency [8] 35.6 µM
inactive: Potency [1] | Potency [2] | Potency [3] | outcome [4] | Potency [5] | Potency [6] | Potency [7] | Potency [9] | Potency [10]

OCCCCC(O)CO (centres undefined)
active: Potency [15] 67.2 µM
inactive: Potency [1] | Potency [2] | Potency [3] | outcome [4] | Potency [5] | Potency [6] | Potency [7] | Potency [14] | Potency [8] | Potency [9] | Potency [10]

Cc1cc2cc3c(C)cc(=O)oc3c(C)c2o1
inactive: Potency [1] | Potency [2] | Potency [3] | outcome [4] | Potency [5] | max activation [11] 1.62% | Potency [12] | Potency [13] | Potency [14] | Potency [15] | Potency [9]
active: Potency [6] 5.96 µM | Potency [8] 6.45 µM

CCc1ccc(C=O)cc1
inactive: Potency [1] | Potency [2] | Potency [3] | outcome [4] | Potency [5] | Potency [6] | Potency [7] | Potency [14] | Potency [15] | Potency [9] | Potency [10]

CC(=O)N[C@@H](CCC(=O)O)C(=O)O
inactive: Potency [1] | Potency [2] | Potency [3] | outcome [4] | Potency [5] | Potency [6] | max activation [11] -1.49% | Potency [12] | Potency [13] | Potency [15] | Potency [8] | Potency [9] | Potency [10]

C=Cc1ccccn1
inactive: Potency [1] | Potency [2] | Potency [3] | outcome [4] | Potency [5] | Potency [6] | Potency [7] | Potency [15] | Potency [8] | Potency [9] | Potency [10]

CCC(C=O)CC
inactive: Potency [1] | Potency [2] | Potency [3] | outcome [4] | Potency [5] | Potency [6] | Potency [7] | Potency [14] | Potency [15] | Potency [9] | Potency [10]

Reference: PubChem BioAssay (Tox21)
